# According to PubChem BioAssay (EPA / NIEHS):
# Records with an inconclusive call do not appear. Activity calls are given as the source filed them. Rule for the calls, unless noted: active = hit-call score of the fitted dose curve at least 0.9, where 1 is the maximum; inactive = score below 0.9.
# Target: Steroid hormone receptor ERR1 (Homo sapiens) (UniProt P11474)
# Assay: ATG_ERRa_TRANS: Attagene TRANS-FACTORIAL HepG2 Assay for human Estrogen-Related Receptor alpha (ERRa) (AID 2282971; active = hit-call score of the fitted dose curve at least 0.9, where 1 is the maximum)
# Settings: HepG2 Attagene TRANS reporter, ERRa transactivation
# How it was run: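 Signal gain relative to DMSO for an ERRa-Gal4 chimeric receptor, read as reporter mRNA by RT-PCR/capillary electrophoresis. Human HepG2 liver cells, transient multiplex reporter transfection, 24 h chemical exposure.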
# Sequence of Steroid hormone receptor ERR1 (Homo sapiens) (P11474 whole entry, looked up): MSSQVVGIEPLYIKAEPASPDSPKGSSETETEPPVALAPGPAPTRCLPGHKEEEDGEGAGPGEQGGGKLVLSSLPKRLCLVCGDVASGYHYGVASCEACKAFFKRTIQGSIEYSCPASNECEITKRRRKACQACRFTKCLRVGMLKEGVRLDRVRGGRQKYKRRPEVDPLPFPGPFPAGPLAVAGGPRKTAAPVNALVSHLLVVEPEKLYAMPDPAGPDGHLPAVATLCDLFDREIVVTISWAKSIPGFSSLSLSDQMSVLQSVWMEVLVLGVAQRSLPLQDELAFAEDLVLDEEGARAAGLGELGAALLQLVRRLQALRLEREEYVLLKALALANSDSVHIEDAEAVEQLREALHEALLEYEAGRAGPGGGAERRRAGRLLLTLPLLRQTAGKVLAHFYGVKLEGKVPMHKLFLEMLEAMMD
row,SMILES,outcome
1,O=c1[nH]cccc1O,inactive
2,CCC(C)CO (configuration not stated),inactive
3,CCCCCCCC/C=C\CCCCCCCC(=O)OCC(O)CO (configuration not stated),inactive
4,C#CC(O)CCC (configuration not stated),inactive
5,O=c1cccc[nH]1,inactive
6,C=CC(=O)OCCC(F)(F)C(F)(F)C(F)(F)C(F)(F)F,inactive
7,F[Si-2](F)(F)(F)(F)F,inactive
8,c1ccc(C[P+](c2ccccc2)(c2ccccc2)c2ccccc2)cc1,inactive
9,O=S(=O)(O)CCC(F)(F)C(F)(F)C(F)(F)C(F)(F)F,inactive

# Target: X-box-binding protein 1 (Homo sapiens) (UniProt P17861)
# Sequence (P17861 whole entry, looked up): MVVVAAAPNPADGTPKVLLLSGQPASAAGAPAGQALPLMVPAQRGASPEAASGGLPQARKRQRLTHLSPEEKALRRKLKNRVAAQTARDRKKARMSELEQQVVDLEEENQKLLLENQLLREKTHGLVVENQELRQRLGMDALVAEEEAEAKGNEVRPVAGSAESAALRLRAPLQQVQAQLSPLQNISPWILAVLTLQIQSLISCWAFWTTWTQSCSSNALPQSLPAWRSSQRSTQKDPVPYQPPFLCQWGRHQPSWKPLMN
# Assay: ATG_Xbp1_CIS: Attagene CIS-FACTORIAL HepG2 Assay for human X-box Binding Protein 1 (XBP1) (AID 2282972)
# Settings: HepG2 XBP1 cis-element reporter, Attagene multiplex; actives raise or lower the signal
# How it was run: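 Read-out: fluorescent reporter mRNA fragments resolved by capillary electrophoresis after RT-PCR. Human HepG2 liver cells carried transfected cis-promoter reporter units and were exposed to chemicals for 24 hours. Gain or loss of signal fitted relative to DMSO baseline.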
SMILES,outcome,AC50
O=c1[nH]cccc1O,inactive,
CCC(C)CO (configuration not stated),inactive,
O=C(c1ccccc1)c1ccc(O)cc1O,inactive,
CCCCCCCC/C=C\CCCCCCCC(=O)OCC(O)CO (configuration not stated),inactive,
C#CC(O)CCC (configuration not stated),inactive,
O=C(Cl)c1ccc(Cl)cc1Cl,inactive,
CCOC(OCC)OCC,inactive,
CCOCN(C(=O)CS(=O)(=O)O)c1c(C)cccc1CC,inactive,
C[Si](C)O[Si](C)C,inactive,
CC(=O)CCC(C)C,inactive,
CCCC(=O)OCC(COC(=O)CCC)OC(=O)CCC,inactive,
O=c1cccc[nH]1,inactive,
CC(C)OC(=O)COc1ccc(Cl)cc1Cl,inactive,
CCN=C1C=CC(=C(c2ccc(N(CC)CC)cc2)c2ccc(N(CC)CC)cc2)c2ccccc21,,1.86 µM (active)
C=CC(=O)OCCC(F)(F)C(F)(F)C(F)(F)C(F)(F)F,inactive,
CCN=c1cc2oc3cc(NCC)c(C)cc3c(-c3ccccc3C(=O)OCC)c-2cc1C,,11.1 µM (active)
CC(=O)c1ccccc1N,inactive,
O=C1c2c(O)ccc(Nc3ccc(CCO)cc3)c2C(=O)c2c([N+](=O)[O-])ccc(O)c21,inactive,
